This passage reports Potency and outcome results from PubChem BioAssay (Tox21).

The nature of assay [1]: qHTS assay to identify small molecule agonists of the androgen receptor (AR) signaling pathway in the presence of an antagonist - cell viability counter screen (AID 1259379).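 Further: MDA-kb2 human breast cancer cells carrying an MMTV luciferase reporter; series mostly up to about 92 µM; nearly all actives have a fitted effect of over 25% in size.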 An outline of the steps: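 Fluorescence from CellTiter-Fluor, added after 15 hr and read 1 hr later, gave cell viability. Cells were MDA-kb2 exposed to compounds (15 concentrations) in the presence of 3.0uM nilutamide at 37C, 0% CO2.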

Assay [2] in a line: qHTS assay to identify small molecule agonists of the estrogen receptor beta (ER-beta) signaling pathway - cell viability counter screen (AID 1259380). Further: nearly all actives have a fitted effect of over 30% in size. An outline of the steps:
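Same-well viability counter screen. Cells: ER-beta-UAS-bla HEK293T, plated 6 hr before compound, in 2% charcoal-stripped FBS. Compound exposure 16 hr, 37C; viability by CellTiter-Glo luminescence after 30 min at room temperature.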

Assay [3] addresses Androgen receptor (Homo sapiens) (UniProt P10275). Description: qHTS assay to identify small molecule agonists of the androgen receptor (AR) signaling pathway in the presence of an antagonist (AID 1259381; calls by dose curve; further: nearly all actives have a fitted effect of over 15% in size). An outline of the steps:
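Cells are MDA-kb2 (human breast carcinoma, MMTV-luc, AR/GR responsive). Nilutamide is present at 3.0uM final throughout; compounds are added at 15 concentrations and incubated 16hr at 37C before ONE-Glo luminescence detection.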
In general terms: In qHTS, concentration-response curves come from the screen itself.

The nature of assay [4]: qHTS assay to identify small molecule antagonists of the estrogen receptor beta (ER-beta) signaling pathway - cell viability counter screen (AID 1259382). Further: series mostly up to about 92 µM; nearly all actives have a fitted effect of over 55% in size. An outline of the steps:
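Following a 6 hr plating period, HEK293T cells carrying a UAS-driven beta-lactamase reporter under ER-beta control received compounds and 1nM E2 (final). After 16 hr at 37C and 2 hr substrate loading, CellTiter-Glo luminescence indicated viability.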

Assay [5] deals with Thyrotropin receptor (Homo sapiens) (UniProt P16473). Description: qHTS assay to identify small molecule antagonists of the thyroid stimulating hormone receptor (TSHR) signaling pathway (AID 1259385; calls by dose curve; further: nearly all actives have a fitted effect of over 20% in size). An outline of the steps:
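TSHR-HEK293 cells (800/well) plated 18 h, then compounds with Ro20-1724 and TSH at 1.5 ng/mL final, 30 min at room temperature. cAMP quantified by HTRF (cAMP-d2/anti-cAMP-cryptate, 1 h); 15 concentrations in triplicate.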

Assay [6] concerns the target Estrogen receptor beta (Homo sapiens) (UniProt Q92731). Nature of the assay: qHTS assay to identify small molecule agonists of the estrogen receptor beta (ER-beta) signaling pathway (AID 1259377; active means well fitted activation curve with a large enough effect in the signal ratio in the repeat runs, not every such curve was filed as active; the % refers to the signal ratio). An outline of the steps: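 Ratiometric beta-lactamase FRET read-out came after 2 h substrate loading at room temperature. It followed 16 h compound treatment at 37C of GripTite HEK293T cells carrying a UAS-bla reporter, plated in 2% charcoal-stripped FBS medium.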

Assay [7] shares this target. Description: qHTS assay to identify small molecule antagonists of the estrogen receptor beta (ER-beta) signaling pathway (AID 1259378; active means well fitted inhibition curve with a large enough effect in the signal ratio in the repeat runs, not every such curve was filed as active; the % refers to the signal ratio). In short, it runs like this: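 ER-beta-UAS-bla HEK293T cells in 2% charcoal-stripped FBS medium treated with compound plus 1nM final 17-beta-estradiol for 16 hr at 37C. Beta-lactamase reporter read by FRET substrate fluorescence after 2 hours at room temperature.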

Assay [8] is described as follows: qHTS assay to identify small molecule agonists or antagonists of the thyroid stimulating hormone receptor (TSHR) signaling pathway - wild type cell line counter screen (AID 1259384; calls by dose curve). In short, it runs like this:
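Wild-type Hek293 cells, 800/well, 18 h at 37C, then compound with Ro20-1724 for 30 min RT. cAMP by HTRF (cAMP-d2/anti-cAMP cryptate), 1 h RT, fluorescence read. 15 concentrations, triplicates.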

Assay [9] deals with Estrogen receptor (Homo sapiens) (UniProt P03372). Description: qHTS assay to identify small molecule agonists of the estrogen receptor alpha (ER-alpha) signaling pathway in the presence of an antagonist (AID 1259383; calls by dose curve; further: nearly all actives have a fitted effect of over 15% in size; further: potency means the concentration at half of the fitted maximal effect; on activation: top concentration of the series differs between compounds). In short, it runs like this: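 Cells are hormone-deprived for 5 days (charcoal-stripped FBS, no phenol red), plated for 24hr, spiked with 10.0nM ICI-182,780, then dosed at 15 concentrations. After 22hr at 37C, ONE-Glo luminescence reports ERE-luciferase activity.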

Records with an inconclusive call do not appear. The source holds several records for some structures; these can differ, active in one and inactive in another. Activity calls are given as the source filed them. Unless noted, the call rests on the fitted dose curve; in most records, active means well fitted curve in the direction sought with a large enough effect in the repeat runs; inconclusive means weak or mixed curves; inactive means no such curve, though single readings can be large; an effect the other way counts as inactive or inconclusive.

Sequence of Estrogen receptor (Homo sapiens) (P03372 whole entry, looked up): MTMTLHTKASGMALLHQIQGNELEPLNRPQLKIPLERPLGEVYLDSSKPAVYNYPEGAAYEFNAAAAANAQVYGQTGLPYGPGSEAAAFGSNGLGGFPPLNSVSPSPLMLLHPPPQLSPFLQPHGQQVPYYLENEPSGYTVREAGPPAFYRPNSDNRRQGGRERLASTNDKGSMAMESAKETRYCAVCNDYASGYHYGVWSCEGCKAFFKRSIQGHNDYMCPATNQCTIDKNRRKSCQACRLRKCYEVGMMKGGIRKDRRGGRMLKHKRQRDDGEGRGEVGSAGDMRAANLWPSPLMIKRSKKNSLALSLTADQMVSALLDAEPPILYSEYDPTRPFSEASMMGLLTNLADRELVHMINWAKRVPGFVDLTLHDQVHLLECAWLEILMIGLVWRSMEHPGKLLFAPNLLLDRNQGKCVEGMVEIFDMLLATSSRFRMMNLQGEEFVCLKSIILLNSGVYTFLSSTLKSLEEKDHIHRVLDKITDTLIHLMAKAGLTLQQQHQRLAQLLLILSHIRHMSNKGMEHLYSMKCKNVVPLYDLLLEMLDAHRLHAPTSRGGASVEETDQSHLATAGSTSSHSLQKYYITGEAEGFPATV
Sequence of Estrogen receptor beta (Homo sapiens) (Q92731 whole entry, looked up): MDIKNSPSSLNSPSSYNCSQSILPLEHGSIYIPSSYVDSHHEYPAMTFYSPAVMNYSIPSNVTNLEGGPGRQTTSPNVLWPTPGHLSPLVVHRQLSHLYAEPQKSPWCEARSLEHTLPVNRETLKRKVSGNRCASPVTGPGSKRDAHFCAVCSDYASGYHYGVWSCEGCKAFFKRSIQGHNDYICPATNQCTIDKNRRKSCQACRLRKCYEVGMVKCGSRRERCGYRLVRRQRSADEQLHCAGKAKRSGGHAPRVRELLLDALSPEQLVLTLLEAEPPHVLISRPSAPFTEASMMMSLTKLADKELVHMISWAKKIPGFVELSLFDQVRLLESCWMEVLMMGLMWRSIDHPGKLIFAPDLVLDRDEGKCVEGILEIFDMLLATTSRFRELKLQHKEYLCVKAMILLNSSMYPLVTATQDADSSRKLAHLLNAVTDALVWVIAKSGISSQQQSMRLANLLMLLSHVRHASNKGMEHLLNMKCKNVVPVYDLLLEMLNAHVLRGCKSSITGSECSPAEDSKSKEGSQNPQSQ
Sequence of Androgen receptor (Homo sapiens) (P10275 whole entry, looked up): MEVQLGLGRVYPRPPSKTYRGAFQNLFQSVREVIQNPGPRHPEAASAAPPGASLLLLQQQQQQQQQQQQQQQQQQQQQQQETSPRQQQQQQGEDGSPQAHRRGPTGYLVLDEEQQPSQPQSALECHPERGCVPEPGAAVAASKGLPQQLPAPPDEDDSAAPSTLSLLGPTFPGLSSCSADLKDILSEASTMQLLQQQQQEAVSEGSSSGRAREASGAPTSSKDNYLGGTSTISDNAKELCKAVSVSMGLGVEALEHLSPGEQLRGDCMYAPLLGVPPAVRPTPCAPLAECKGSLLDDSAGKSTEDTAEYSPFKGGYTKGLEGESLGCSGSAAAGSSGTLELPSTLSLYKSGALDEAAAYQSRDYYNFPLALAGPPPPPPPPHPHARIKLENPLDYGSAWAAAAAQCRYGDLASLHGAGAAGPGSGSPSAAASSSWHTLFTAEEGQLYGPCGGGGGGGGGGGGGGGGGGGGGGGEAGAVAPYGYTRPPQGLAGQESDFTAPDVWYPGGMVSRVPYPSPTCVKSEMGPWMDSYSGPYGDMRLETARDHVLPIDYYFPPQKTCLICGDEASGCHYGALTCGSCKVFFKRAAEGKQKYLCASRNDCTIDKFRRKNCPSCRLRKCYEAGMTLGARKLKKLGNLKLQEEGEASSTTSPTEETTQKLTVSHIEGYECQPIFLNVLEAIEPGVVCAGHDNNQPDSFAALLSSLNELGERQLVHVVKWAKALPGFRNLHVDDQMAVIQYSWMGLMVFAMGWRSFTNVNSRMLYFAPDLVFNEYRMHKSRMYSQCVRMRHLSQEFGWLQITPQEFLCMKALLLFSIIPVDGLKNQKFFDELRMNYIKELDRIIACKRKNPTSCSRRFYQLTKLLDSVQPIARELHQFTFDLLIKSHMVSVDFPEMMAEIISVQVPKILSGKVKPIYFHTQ
Sequence of Thyrotropin receptor (Homo sapiens) (P16473 whole entry, looked up): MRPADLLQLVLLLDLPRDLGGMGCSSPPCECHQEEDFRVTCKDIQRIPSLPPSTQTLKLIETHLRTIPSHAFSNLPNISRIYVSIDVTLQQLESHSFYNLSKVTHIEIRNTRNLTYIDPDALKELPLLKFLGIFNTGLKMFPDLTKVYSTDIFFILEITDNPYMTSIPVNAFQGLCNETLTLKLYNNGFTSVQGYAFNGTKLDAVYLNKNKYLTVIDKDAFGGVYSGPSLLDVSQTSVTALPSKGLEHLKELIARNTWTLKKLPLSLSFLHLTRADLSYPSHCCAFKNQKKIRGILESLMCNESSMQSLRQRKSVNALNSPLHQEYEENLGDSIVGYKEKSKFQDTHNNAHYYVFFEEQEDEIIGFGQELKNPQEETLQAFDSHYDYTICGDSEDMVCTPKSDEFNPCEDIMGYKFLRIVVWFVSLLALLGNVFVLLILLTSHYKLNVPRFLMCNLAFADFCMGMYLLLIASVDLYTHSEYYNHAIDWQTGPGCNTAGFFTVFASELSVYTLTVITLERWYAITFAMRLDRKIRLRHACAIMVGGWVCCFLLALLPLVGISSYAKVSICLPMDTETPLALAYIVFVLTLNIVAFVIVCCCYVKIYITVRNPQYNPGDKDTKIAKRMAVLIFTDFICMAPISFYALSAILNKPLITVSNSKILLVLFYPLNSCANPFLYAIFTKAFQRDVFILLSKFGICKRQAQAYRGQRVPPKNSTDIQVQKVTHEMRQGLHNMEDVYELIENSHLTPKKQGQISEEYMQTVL

As for `COc1cc(OC)c(C(=O)CCCN2CCCC2)c(OC)c1`, the Potency result in assay [1], in assay [2] and in assay [3] was “inactive” throughout. For the same compound, the outcome in [4] and in assay [5] was inactive.
`CCO[Si](CCC#N)(OCC)OCC`: the Potency result in [6], in assay [7] and in [1] was “inactive” in each case. Also, the compound was called inactive in assay [4].
Consider `O=C1C(c2[nH]c3ccccc3c2O)=Nc2ccccc21`, for which the Potency entry in assay [7], in assay [1] and in assay [2] was “inactive” throughout. Moreover, the compound was called inactive in assay [4], in [8] and in [5].
In the case of `CCOCC(=O)O`, the Potency entry in [1], in [2] and in assay [9] was “inactive” throughout. Moreover, the result in assay [4], in assay [8] and in assay [5] was inactive.
Turning to `COc1ccc(OC)cc1`, the Potency entry in assay [1], in assay [2] and in assay [9] was “inactive” throughout. In addition, the compound was called inactive in assay [4] and in [8].
Turning to `CCCCCCCCCCCC(=O)OC`, the Potency entry in [6], in assay [7] and in [1] was “inactive” each time. In addition, the compound was classed as inactive in assay [4] and in assay [8].
For the compound `NCCNCCN`, the Potency result in assay [6], in assay [7], in assay [1] and in assay [2] was “inactive” each time. Further, the compound was classed as inactive in assay [4].
Regarding `COc1ccc([N+](=O)[O-])cc1N`, the Potency result in assay [6], in assay [7], in assay [1] and in assay [2] was “inactive” throughout. Further, the compound was classed as inactive in assay [4].
`CCCCCCCO`: the Potency result in assay [6], in assay [7] and in assay [1] was “inactive” each time. For the same compound, the call in assay [4] and in assay [8] was inactive.
On to `CC(=O)c1ccc(O)cc1`, for which the Potency result in assay [7], in assay [1] and in assay [2] was “inactive” throughout. Further, the outcome in assay [4] and in assay [5] was inactive.
Regarding `NCCCCCCN`, the Potency entry in assay [1] was “inactive”. Further, the call in [4] and in [5] was inactive.
Take `CN1C(=O)CC[C@H]1c1cccnc1`: the Potency result in assay [6], in assay [7] and in assay [1] was “inactive” in each case. The call in assay [4] was inactive.
Turning to `N#Cc1ccccc1`, the Potency entry in assay [6], in [7] and in [1] was “inactive” throughout. Moreover, the call in assay [4], in assay [8] and in assay [5] was inactive.
Turning to `C=CC(=O)OCCC(=O)O`, the Potency entry in [1], in assay [2] and in [9] was “inactive” in each case. Also, the call in [4] was inactive.
`NCCN1CCNCC1`: the Potency result in assay [6], in [7] and in assay [1] was “inactive” throughout. In addition, the compound was classed as inactive in [4] and in [5].
With `CCOC(=O)c1ccc(N)cc1`, the Potency entry in assay [6], in [7] and in assay [1] was “inactive” each time. Also, the outcome in assay [4], in [8] and in assay [5] was inactive.
Regarding `C=CC[N+](C)(C)CC=C`, the Potency result in assay [6], in [7] and in [1] was “inactive” in each case. Besides, the call in [4] and in [8] was inactive.
Turning to `CCOC(=O)n1ccn(C)c1=S`, the Potency result in assay [6], in assay [7], in [1], in assay [2] and in assay [9] was “inactive” throughout. Besides, the compound was called inactive in assay [4].
As for `O=C(O)CCCCCCCCC(=O)O`, the Potency result in assay [1] and in assay [2] was “inactive” each time. Moreover, the outcome in [4] and in assay [5] was inactive.
Turning to `O=C(O)c1ccc(C(=O)O)c(C(=O)O)c1`, the Potency entry in [1], in [2] and in [3] was “inactive” throughout. In addition, the result in assay [4] and in assay [8] was inactive.
For the compound `CCc1ccccc1CC`, the Potency entry in [6], in assay [7], in [1], in [2] and in [9] was “inactive” in each case. The compound was called inactive in [4], in [8] and in [5].
As to `O=C1c2ccccc2CCc2ccccc21`, the Potency entry in [6], in [7], in assay [1] and in assay [2] was “inactive” throughout. Further, the result in assay [4] and in assay [5] was inactive.
Regarding `N[C@H](Cc1c[nH]c2ccccc12)C(=O)O`, the Potency entry in [6], in assay [7], in assay [1] and in assay [2] was “inactive” throughout. The call in assay [4] and in [5] was inactive.
As for `O=C(O)c1ccccc1C(=O)O`, the Potency entry in assay [1] and in assay [2] was “inactive” each time. Further, the result in [4] and in [8] was inactive.
Take `CC(=O)OCc1ccccc1`: the Potency result in assay [6], in assay [7], in assay [1] and in assay [3] was “inactive” in each case. In addition, the compound was called inactive in assay [4] and in assay [8]. Further, the Potency in assay [9] was 139 nM (active) and inactive.
For `O=C(OCC1CCC2OC2C1)C1CCC2OC2C1` (stereo not given), the Potency result in assay [1] was “inactive”. In addition, the result in [4], in assay [8] and in assay [5] was inactive.
With `CCCCCCCC=O`, the Potency result in assay [1] and in assay [2] was “inactive” each time. For the same compound, the result in [4] was inactive.
In the case of `Nc1nc(N)nc(-c2ccccc2)n1`, the Potency entry in [6], in [7], in assay [1] and in assay [2] was “inactive” throughout. In addition, the compound was classed as inactive in assay [4], in [8] and in assay [5].
Consider `CC(=O)OC1CC(C)OC(C)O1` (stereo not given), for which the Potency result in assay [6], in [7], in assay [1] and in [2] was “inactive” in each case. In assay [4], the compound was classed as inactive.
For the compound `CCCCOC(=O)c1ccc(N)cc1`, the Potency entry in [6], in [1], in assay [2] and in assay [9] was “inactive” throughout. In addition, the compound was called inactive in [4], in [8] and in assay [5].
Take `CCOCCOCCOCCO`: the Potency entry in assay [6], in [7], in assay [1] and in assay [2] was “inactive” in each case. Also, the compound was called inactive in [4] and in assay [8].
`CC(C)(C)c1cc(Cc2cc(C(C)(C)C)c(O)c(C(C)(C)C)c2)cc(C(C)(C)C)c1O`: the Potency entry in assay [6], in [7], in [1], in [2] and in assay [9] was “inactive” in each case. Besides, the compound was called inactive in assay [4], in assay [8] and in [5].
